The nature of assay [1]: inhibitors of TNFa-induced NFkB p65 translocation, primary screen, imaging, HUVEC, MLSMR starter and 10KST1 sets (AID 438;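 active = inhibition above 20% together with a positive visual image hit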;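 note: compound added about 3h40 before a 20 min TNFalpha stimulation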;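 for inhibition: signal is the nuclear over cytoplasmic p65 intensity ratio per well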). Particulars: HUVEC TNFa-induced p65 nuclear translocation; cell count: measured here: nuclei count (cytotoxicity indicator), at 2.08 µM; inhibition: at 2 µM, stronger effect = higher value, 0% TNFa-plus-vehicle, 100% no-TNFa wells.
A short description of assay [2]: reduction of polyQ htt aggregates in cells – imaging, exon1htt(103Q)mCFP cells, high-content imaging, primary screen (AID 483;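 active = visual image review flags a hit and inhibition of aggregation exceeds 20%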;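 note: compound exposure lasted 3 days before fixation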;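 for nuclei count: percent of the per-plate median nuclei count of sample wells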). The note with it: exon1htt(103Q)mCFP cell line, aggregate imaging, at 2 µM; inhibition of aggregation: stronger effect = higher value; nuclei count: measured here: cell count, toxicity.
The nature of assay [3]: endothelial E-selectin expression blockers – imaging, HUVEC, immunofluorescence, MLSMR starter and 10KST1 sets, primary screen (AID 487;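 active = visually confirmed hit in the image check and inhibition above 20%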;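 for inhibition: signal is fraction of cell area covered by stained E-selectin grains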;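 for nuclei count: 100% = median nuclei count of all wells on the same plate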). Particulars: HUVEC TNFalpha-induced E-selectin immunofluorescence imaging, at 2 µM; inhibition: stronger effect = higher value; nuclei count: measured here: cell number, toxicity.
The target of assay [4] is Voltage-gated potassium channel subunit beta-2 (Rattus norvegicus) (UniProt P62483). The assay can be described thus: inhibitors of rat Kvbeta2 reductase activity – biochemical, NADPH fluorescence, primary screen (AID 622;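 active = fluorescence slope higher than the sample average by over 3 SD, cut at about -0.22 in these data, passing the limit was not always enough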;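 note: slope of raw intensity against log time taken from 70 to 1610 s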). Particulars: recombinant KvBeta, 4-cyanobenzaldehyde reduction, at 10 µM, stronger effect = higher value.
For assay [5] the target is unchanged. The assay can be described thus: enhancers of rat Kvbeta2 NADPH turnover – biochemical, NADPH fluorescence, primary screen (AID 623;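 active = NADPH fluorescence slope more negative than the mean of all samples by about 3 SD, 99.7% confidence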;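 note: fluorescence intensity change per second fitted from 20 to 320 s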). The note with it: Recombinant KvBeta, NADPH fluorescence decrease slope, 10 min; at 10 µM; stronger effect = lower value.
Assay [6] has as its target Alpha-2C adrenergic receptor (Homo sapiens) (UniProt P18825). The assay is described as follows: compounds altering alpha2C-coupled GIRK flux – cell-based, HEK293 alpha2C/GIRK1/2, thallium flux, primary screen (AID 624;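 active = fluorescence slope after compound addition differing from the mean of all screened samples at 99.7% confidence, in either direction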;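 note: slope of fluorescence ratio to pre-addition baseline per second over 15 to 24 s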). The note with it: thallium flux BTC fluorescence, at 10 µM, actives lie on both sides.
A short description of assay [7]: blockers of RIG-like receptor reporter activation – cell-based, Sendai virus stimulus, luciferase, 10K MLSCN set, TLR/RLR signaling modifier project, primary screen (AID 602276).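 Note: firefly luciferase from ISG56 promoter only with Renilla not read in this screen; 0% = Sendai virus plus DMSO and 100% = medium plus DMSO without virus.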 The note with it: HEK293 RL24 IRF3 luciferase reporter, at 10 µM, stronger effect = higher value. Background: In a reporter assay the amount or activity of a reporter protein is the signal.
Assay [8] is described as follows: TLR3 IRF3 reporter activation blockers – cell-based, poly I:C stimulus, luciferase, 10K MLSCN set, primary screen (AID 602277;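 active = inhibition of the reporter signal at or above 50%; inactive = inhibition below 50%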). Particulars: HEK293-TLR3 RL24 IRF3 luciferase reporter, at 10 µM, stronger effect = higher value.

Each structure is given as a SMILES string. Activity calls are given as the source filed them.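 Rule for the calls, unless noted: active = inhibition at or above 50% at 10 µM; inactive = inhibition below 50%.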

Chain of Alpha-2C adrenergic receptor (Homo sapiens) (P18825 whole entry, looked up): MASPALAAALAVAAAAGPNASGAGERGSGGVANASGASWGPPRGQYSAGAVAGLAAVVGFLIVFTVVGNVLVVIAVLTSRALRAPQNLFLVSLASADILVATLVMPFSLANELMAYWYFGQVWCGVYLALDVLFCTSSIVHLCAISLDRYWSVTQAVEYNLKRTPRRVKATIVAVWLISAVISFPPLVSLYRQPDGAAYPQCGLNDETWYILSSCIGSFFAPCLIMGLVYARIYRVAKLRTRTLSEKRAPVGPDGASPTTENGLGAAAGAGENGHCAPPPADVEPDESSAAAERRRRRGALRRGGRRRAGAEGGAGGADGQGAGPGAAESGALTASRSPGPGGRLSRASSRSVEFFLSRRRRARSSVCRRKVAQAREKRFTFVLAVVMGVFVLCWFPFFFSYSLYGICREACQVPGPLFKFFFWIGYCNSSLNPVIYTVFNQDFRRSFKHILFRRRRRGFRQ
Chain of Voltage-gated potassium channel subunit beta-2 (Rattus norvegicus) (P62483 whole entry, looked up): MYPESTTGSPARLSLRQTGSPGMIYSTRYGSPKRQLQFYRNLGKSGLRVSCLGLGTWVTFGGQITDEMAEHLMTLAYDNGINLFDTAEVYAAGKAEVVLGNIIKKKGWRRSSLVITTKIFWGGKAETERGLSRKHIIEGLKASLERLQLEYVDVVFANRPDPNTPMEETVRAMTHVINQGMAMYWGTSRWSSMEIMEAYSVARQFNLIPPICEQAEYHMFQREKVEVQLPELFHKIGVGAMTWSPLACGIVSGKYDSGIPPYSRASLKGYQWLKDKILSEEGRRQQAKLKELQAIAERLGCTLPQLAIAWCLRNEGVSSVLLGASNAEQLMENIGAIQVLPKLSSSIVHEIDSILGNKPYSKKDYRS

A word on the inhibition: it is the relative decrease from the control value, in per cent. As for `COc1ccc2[nH]c(=O)c(CN(Cc3cccs3)Cc3nnnn3C(C)(C)C)cc2c1`, the cell count in assay [1] stood at 713. Also, the inhibition in assay [1] was 29.2% (inactive); in assay [3], 12.5% (inactive); in assay [7], 10% (inactive); in assay [8], 7.17% (inactive). Further, the inhibition of aggregation in assay [2] was 1.1% (inactive). Also, the nuclei count in assay [2] was 111%; in assay [3] it was 88.8%. Besides, the fluorescence slope in assay [4] was -0.417 (inactive). Further, the NADPH fluorescence slope in assay [5] is -3.6e-05 (inactive). Moreover, the slope in assay [6] was 0.00579 (inactive).

Turning to `O=C(CSCc1cccc(F)c1)N1CCN(c2ccccc2)CC1`, in assay [1], the cell count stood at 545. Besides, the inhibition was -14.3% (inactive) in assay [1], -66.2% (inactive) in assay [3], -32.3% (inactive) in assay [7] and -145% (inactive) in assay [8]. Moreover, the inhibition of aggregation in assay [2] is 33.7% (inactive). Also, the figures for the nuclei count in assay [2] and in assay [3] were 68.7% and 123%, respectively. The fluorescence slope in assay [4] is -0.398 (inactive). Moreover, the NADPH fluorescence slope in assay [5] is -5.3e-05 (inactive). Further, the slope in assay [6] is 0.00288 (inactive).

For `CCCn1c(SCC(=O)NC(C)(C)C)nnc1C(C)C`, the cell count in assay [1] came out at 603. The inhibition in assay [1] is -6.3% (inactive); in assay [3], 19.4% (inactive); in assay [7] it was 13% (inactive); in assay [8] it was 23.2% (inactive). The inhibition of aggregation in assay [2] is 6.5% (inactive). In addition, the nuclei count in assay [2] was determined as 102%; in assay [3], 99.9%. For the same molecule, the fluorescence slope in assay [4] was -0.537 (inactive). In addition, the NADPH fluorescence slope in assay [5] is -0.000121 (inactive). The slope in assay [6] is 0.00641 (inactive).

In the case of `CCCCn1c(SCC(=O)NCc2ccccc2)nc2ccc(N3CCOCC3)cc2c1=O`, the cell count in assay [1] is 372. Besides, the inhibition is 4.3% (inactive) in assay [1], -28% (inactive) in assay [3], -6.72% (inactive) in assay [7] and 5.47% (inactive) in assay [8]. Further, the inhibition of aggregation in assay [2] was 10.3% (inactive). Also, the nuclei count in assay [2] was found to be 89%; in assay [3], 110%. In assay [4], the fluorescence slope was -0.351 (inactive). In assay [5], the NADPH fluorescence slope was 2.2e-06 (inactive). Further, the slope in assay [6] was 0.00561 (inactive).

With `O=c1cc(CSc2nnnn2-c2ccccc2)nc2scc(-c3ccccc3)n12`, the cell count in assay [1] turned out to be 444. Moreover, the inhibition was 8.1% (inactive) in assay [1], -101% (inactive) in assay [3], 1.29% (inactive) in assay [7] and 12% (inactive) in assay [8]. Also, in assay [2], the inhibition of aggregation is -10.9% (inactive). In addition, the nuclei count in assay [2] came out at 114%; in assay [3], 139%. Moreover, the fluorescence slope in assay [4] is -0.415 (inactive). Besides, the NADPH fluorescence slope in assay [5] is -1.1e-05 (inactive). Moreover, in assay [6], the slope is 0.004 (inactive).

On to `O=C(NCC1CCCO1)c1cccc(N2C(=O)C3C4C=CC(C4)C3C2=O)c1` (stereo not drawn), for which the cell count in assay [1] came out at 628. The inhibition in assay [1] is 8.8% (inactive); in assay [3], -16.1% (inactive); in assay [7], 8.37% (inactive); in assay [8], 10.8% (inactive). Moreover, in assay [2], the inhibition of aggregation is 0% (inactive). Besides, the nuclei count in assay [2] is 101%; in assay [3] it was 118%. In addition, the fluorescence slope in assay [4] was -0.42 (inactive). For the same molecule, the NADPH fluorescence slope in assay [5] was -4e-05 (inactive). In addition, in assay [6], the slope was 0.00583 (inactive).

Regarding `c1cncc(-c2nc3c4ccccc4nc(N4CCC(N5CCCCC5)CC4)n3n2)c1`, the cell count in assay [1] was 512. Further, the inhibition was -10.4% (inactive) in assay [1], -5.9% (inactive) in assay [3], 24.2% (inactive) in assay [7] and 30% (inactive) in assay [8]. Besides, the inhibition of aggregation in assay [2] is -10.8% (inactive). For the same molecule, the results for the nuclei count in assay [2] and in assay [3] were 97.3% and 98.2%, respectively. In assay [4], the fluorescence slope was -0.455 (inactive). Moreover, the NADPH fluorescence slope in assay [5] is -0.000334 (inactive). Also, in assay [6], the slope is 0.00496 (inactive).

Take `CCn1cc(SCC(=O)NCC2CCCO2)c2ccccc21` (stereo not drawn): in assay [1], the cell count was found to be 692. In addition, the inhibition in assay [1] is -20.6% (inactive); in assay [3], -8.7% (inactive); in assay [7], 3.88% (inactive); in assay [8] it was 15.1% (inactive). In addition, the inhibition of aggregation in assay [2] is 8.9% (inactive). Besides, the nuclei count worked out at 112% in assay [2] and 102% in assay [3]. In addition, in assay [4], the fluorescence slope is -0.4 (inactive). Also, the NADPH fluorescence slope in assay [5] was -4.5e-05 (inactive). Besides, the slope in assay [6] is 0.00573 (inactive).

For `Cc1ccc(S(=O)(=O)N2CCN(C(=O)CSC3CCCC3)CC2)c(C)c1`, in assay [1], the cell count was 318. Besides, the inhibition in assay [1] is 3.7% (inactive); in assay [3], -425% (inactive); in assay [7] it was 17.2% (inactive); in assay [8] it was 14.9% (inactive). Besides, the inhibition of aggregation in assay [2] is -0.7% (inactive). In addition, the nuclei count in assay [2] was determined as 93.6%; in assay [3], 110%. Moreover, the fluorescence slope in assay [4] is -0.482 (inactive). The NADPH fluorescence slope in assay [5] was 4.3e-06 (inactive). The slope in assay [6] is 0.00451 (inactive).

Take `N#Cc1c(N2CCCC2)nc(N)c2c(N)nc(N3CCCC3)cc12`: the cell count in assay [1] is 581. The inhibition was -9.2% (inactive) in assay [1], -144% (inactive) in assay [3], -6.36% (inactive) in assay [7] and 2.26% (inactive) in assay [8]. The inhibition of aggregation in assay [2] was -6.2% (inactive). The nuclei count in assay [2] turned out to be 84.2%; in assay [3] it was 160%. Also, in assay [4], the fluorescence slope is -0.0789 (active). In assay [5], the NADPH fluorescence slope is 1.7e-06 (inactive). The slope in assay [6] was 0.0051 (inactive).

On to `CC1(C)CC(=O)C(CC(=O)NC(=O)NCc2ccccc2)=C(O)C1`, for which the cell count in assay [1] stood at 462. Moreover, the inhibition in assay [1] is 3.4% (inactive); in assay [3], -65.4% (inactive); in assay [7], -1.73% (inactive); in assay [8], 7.39% (inactive). The inhibition of aggregation in assay [2] was 0.1% (inactive). Also, the values for the nuclei count in assay [2] and in assay [3] were 102% and 99.2%, respectively. Besides, the fluorescence slope in assay [4] is -0.501 (inactive). Also, in assay [5], the NADPH fluorescence slope was 1e-05 (inactive). Further, the slope in assay [6] is 0.00433 (inactive).

As to `Cc1cc(S(=O)(=O)N2CCN(c3ccccc3C)CC2)ccc1F`, the cell count in assay [1] was 651. Further, the inhibition in assay [1] is -8.1% (inactive); in assay [3] it was -131% (inactive); in assay [7] it was 14.2% (inactive); in assay [8] it was 28.2% (inactive). Further, in assay [2], the inhibition of aggregation was -13.5% (inactive). Moreover, the nuclei count in assay [2] was 103%; in assay [3] it was 125%. Besides, the fluorescence slope in assay [4] was -0.462 (inactive). Further, in assay [5], the NADPH fluorescence slope was 1.6e-05 (inactive). Moreover, the slope in assay [6] is 0.00665 (inactive).

For the molecule `COc1ccc(CCNc2oc(-c3ccco3)nc2C#N)cc1`, the cell count in assay [1] is 560. The inhibition in assay [1] is 15.1% (inactive); in assay [3], 35.2% (inactive); in assay [7], -0.514% (inactive); in assay [8], -18.9% (inactive). In assay [2], the inhibition of aggregation was 0.7% (inactive). Also, the results for the nuclei count in assay [2] and in assay [3] were 103% and 84.1%, respectively. In addition, the fluorescence slope in assay [4] is -0.605 (inactive). In assay [5], the NADPH fluorescence slope was -3.5e-05 (inactive). Further, the slope in assay [6] was 0.00388 (inactive).

These data come from PubChem BioAssay.
